Screening results (PubChem)
ABHD5-PLIN5 inh: ABHD5-PLIN5 interaction inhibitors, primary screen, cell lysate, split luciferase complementation, luminescence | actives 0.78% (n = 360,000) | Perilipin-5 (Homo sapiens) + 1-acylglycerol-3-phosphate O-acyltransferase ABHD5 (Homo … | AID 602281, 2012 | Split G. princeps luciferase complementation, 4 h | inhibition, % at 4 µM;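 active = inhibition above the mean inhibition across every tested compound plus 3 SD, cut at about 22% in these data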;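 note: 0% = DMSO only wells and the 100% control is not disclosed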
TLR9-MyD88 inh: inhibitors of TLR9-MyD88 association in cells, primary screen, cell-based, CHO, BLA complementation, fluorescence | Toll-like receptor 9 (Homo sapiens) + Myeloid differentiation primary response protein … | CCF4 FRET ratio | inhibition, % at 4.98 µM | actives 0.21% (n = 340,000) | AID 504734, 2011;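 active = inhibition above the mean over all tested compounds plus 3 SD, cut at about 21% in these data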;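 note: 0% = DMSO only wells and 100% = clavulanate BLA inhibitor control wells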
Exocytosis inh: LAMP-1 surface exposure blockers, TALL-104 cells – cell-based, flow cytometry, MLPCN library, primary screen; TALL-104 LAMP-1 surface exposure; cells stimulated with thapsigargin and PMA; actives 0.66% (n = 360,000); inhibition, % at 10 µM;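 active = inhibition above about 55%, limit read from the data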
TLR4-MyD88 BLA: inhibitors of TLR4-MyD88 association in cells, primary screen, cell-based, HeLa CL3-4, BLA complementation, FRET ratio | inhibition, % at 8.4 µM | Toll-like receptor 4 (Homo sapiens) + Myeloid differentiation primary response protein … | actives 0.18% (n = 200,000) | HeLa CL3-4 TLR4/MyD88 BLA complementation; in the data active = inhibition above about 25%;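 note: 0% = vehicle and 100% = reference inhibitor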
PRMT1 inh: PRMT1 methyltransferase inhibitors, primary screen, biochemical, fluorescence polarization. Protein arginine N-methyltransferase 1 (Homo sapiens), Q99873. recombinant PRMT1, activity-based probe fluorescence polarization. inhibition, % at 2.79 µM. actives 1.3% (n = 370,000). AID 652257, 2013;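 active = inhibition above about 21% made by adding two undisclosed values, limit read from the data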
NOD2-RIPK2 inh: NOD2-RIPK2 binding disruptors in cells, primary screen, fluorescence, CHO cells, BLA complementation; Receptor-interacting serine/threonine-protein kinase 2 (Homo sapiens), O43353; CCF4 ratio; inhibition, % at 4.98 µM; actives 0.38% (n = 360,000); AID 624267, 2012; in the data active = inhibition above about 21%;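 note: 0% = vehicle only and 100% = reference blocker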
Exocytosis CP01: inhibitors of lytic granule exocytosis, confirmation, TALL-104 cells, flow cytometry, Cherry Pick01; LAMP-1 externalization; stimulated with PMA plus thapsigargin; shares compounds with Exocytosis inh; inhibition, % at 10 µM; AID 651954, 2012; actives 11% (n = 1,500); in the data active = inhibition above about 60%;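 note: 0% = stimulated vehicle wells and 100% = unstimulated wells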
PRMT1 inh conf: PRMT1 methyltransferase inhibitors, confirmation, biochemical, fluorescence polarization, triplicate. shares compounds with PRMT1 inh. recombinant His-PRMT1, activity-based probe fluorescence polarization. inhibition, % at 2.79 µM. actives 42% (n = 3,300). AID 687036, 2013;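 active = mean inhibition across replicates above the hit cutoff derived for the earlier primary screen, cut at about 22% in these data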
Active calls of the source: *; · = not tested or not shown. This is a sample that favours compounds with a hit; in the whole collection about 2.6% have one here.

SMILES	ABHD5-PLIN5 inh	TLR9-MyD88 inh	Exocytosis inh	TLR4-MyD88 BLA	PRMT1 inh	NOD2-RIPK2 inh	Exocytosis CP01	PRMT1 inh conf
COc1ccc(OC)c(Nc2nc(C3CC3)nc3c2nnn3Cc2ccccc2)c1	-7.2	-1.4	60.1*	-9.7	-1.1	-0.1	-5.2	·
COC(=O)c1ccc(NCc2c(O)ccc(O)c2Br)cc1Cl	-4.1	-7.0	98.4*	·	82.5*	-7.3	79.7*	15.1
CCC1Oc2ccc(C)cc2N(CC(=O)N(Cc2ccc(C)o2)C2CCCC2)C1=O (stereo not given)	5.2	-2.6	65.5*	13.7	46.7*	12.6	10.3	38.0*
O=c1c2ccccc2sn1-c1ccccc1F	-18.6	-2.1	68.7*	·	89.0*	-7.1	102.3*	96.0*
Cc1ccc(S(=O)(=O)CCC(=O)c2ccc(O)cc2O)cc1	8.8	-10.1	104.0*	4.6	34.7*	-3.9	44.5	3.6
O=[N+]([O-])c1cc([N+](=O)[O-])c(Oc2c(F)ccc(F)c2F)cc1NN1CCCCC1	-7.9	0.8	4.0	·	-0.3	-12.8	·	·
Cc1cc(Br)cn2c(Cc3ccsc3)c(-c3ccco3)nc12	15.1	·	59.5*	·	27.2*	-6.9	-14.9	12.1
CC(C)(C)C(=O)CSc1nnc(SCc2cccc3ccccc23)s1	·	·	·	·	-1.2	·	·	·
COc1ccc2nc3ccccc3[n+]([O-])c2c1	-9.9	-8.9	-0.8	·	36.7*	11.4	·	26.9*
O=C(O)Cn1cc(/C=N/Nc2ccc([N+](=O)[O-])cn2)c2ccccc21	-4.3	10.3	16.9	·	28.3*	2.7	·	6.3
Fc1ccc(NC(=S)N2CCN(c3cccc(C(F)(F)F)c3)CC2)cc1	-6.2	1.1	-1.2	21.3	5.2	3.5	·	·
O=C(OCC#CCSc1nnc(-c2cccc3ccccc23)o1)c1ccccc1F	·	·	·	·	0.6	·	·	·
COc1ccccc1N1C(=O)CC(Sc2n[nH]c(-c3cccc(C)c3)n2)C1=O (stereo not given)	4.1	-0.2	59.3*	5.8	88.1*	-2.9	52.5	72.5*
Cc1cc(C)cc(C(N)=Nc2cccc(C#N)c2)c1	1.3	4.4	-14.2	·	-1.3	-9.3	·	·
COCc1cc(C)nc(SCc2ccc([N+](=O)[O-])cc2)c1C#N	2.2	-9.8	1.6	·	-0.7	-5.3	·	·
Cc1ccc(/C=C/C(=O)OCC(=O)N(C)c2c(N)n(Cc3ccccc3)c(=O)[nH]c2=O)o1	1.9	-2.5	-1.4	·	44.0*	-16.9	·	-1.0
Cc1ccc(-c2cc(C(=O)Nc3cccnc3)c3ccccc3n2)o1	21.5	6.5	82.2*	4.6	45.9*	-0.5	-11.6	12.1
Cc1cc(C)cc(N2C(=O)CC(Sc3ccccc3C(=O)O)C2=O)c1 (stereo not given)	14.4	1.6	83.8*	·	48.5*	-9.3	-11.5	17.9
CN1/C(=C\C=C2/C(=O)Oc3ccccc3C2=O)C(C)(C)c2ccccc21	·	·	·	12.3	-45.0	·	·	·
COc1ccc(-c2cc(-c3ccccc3)c(C#N)c(S(C)=O)n2)cc1 (stereo not given)	0.4	12.1	64.4*	-2.0	5.7	9.0	-3.7	·
CCc1nnc2n1N=C(c1ccc(Cl)cc1)CS2	1.6	1.8	-6.6	·	-0.4	-3.4	·	·
COc1cc(C(c2nnnn2C(C)(C)C)N2CCN(c3nc4ccccc4s3)CC2)ccc1O (stereo not given)	21.4	-10.5	58.1*	-3.8	44.1*	-2.0	37.0	31.2*
O=C(O)CSc1cc(NS(=O)(=O)c2cccc([N+](=O)[O-])c2)c2ccccc2c1O	-7.5	6.8	75.1*	·	62.5*	2.4	-0.9	94.7*
CCOC(=O)N1CCC(N2C(=O)c3ccccc3C2Nc2cc(OC)c(OC)c(OC)c2)CC1 (stereo not given)	-6.2	-2.8	0.5	-1.1	-0.4	10.5	·	·
Cc1ccc(OCC(=O)c2c(N)n(C)c(=O)n(C)c2=O)c([N+](=O)[O-])n1	-0.3	-7.8	-1.6	·	6.2	-11.7	·	·
SMILES	ABHD5-PLIN5 inh	TLR9-MyD88 inh	Exocytosis inh	TLR4-MyD88 BLA	PRMT1 inh	NOD2-RIPK2 inh	Exocytosis CP01	PRMT1 inh conf
C#CCOCCOCCOCCNc1nc(N2CCN(C(=O)[C@H](Cc3cc4ccccc4[nH]3)n3cc([C@@H](N)C(C)CC)nn3)CC2)nc(N2CCN(C(=O)[C@H](CCCCN)n3cc([C@@H](N)CO)nn3)CC2)n1 (stereo not given in full)	·	·	·	-9.0	·	·	·	·
O=C1C=C(NCc2ccncc2)CC(c2ccccc2)C1 (stereo not given)	3.2	-2.7	-3.2	-1.6	0.6	6.6	·	·
COc1cc(C(C)=O)ccc1OCCCN1CCC(Cc2ccccc2)CC1	7.3	0.7	64.2*	·	0.0	8.3	-9.9	·
COc1ccc(OC)c(NC(=O)CSc2sc3c(O)cc(=O)[nH]c3c2C#N)c1	8.9	5.3	-2.6	·	25.6*	7.0	·	12.6
C=CCn1c(SCC(C)=O)nc2scc(-c3ccc(C)o3)c2c1=O	16.5	13.4	85.1*	·	25.2*	-4.1	-9.9	10.0
CCCCOCCCNC(=O)C[C@H]1C[C@@]2(C(=O)OC)C(=C[C@H](C(C)(C)C)O[C@@H]2C)N(Cc2ccccc2)C1=O	·	·	·	·	-1.2	·	·	·
COC(=O)[C@]1(C)CCC[C@@]2(C)C3CC[C@@]4(C)C[C@]3(CCC21)CC4=NO (stereo not given in full)	-1.8	1.7	-6.3	·	-2.0	-10.0	·	·
COc1ccccc1C(=O)NCCC(=O)NCC(C)(C)N1CCOCC1	1.1	2.4	11.4	·	6.0	-4.2	·	·
CCCC(=O)N1CCC[C@]2(CC[C@@H](CCC(=O)OCC)O2)C1	·	·	·	·	-2.3	·	·	·
C=CCN1C(=O)[C@@H](CC(=O)NCCC(C)C)[C@]2(C(=O)OC)CCCCC=C12	·	·	·	·	-4.1	·	·	·
COC(=O)C1=C(C)N(C)C(=NCc2ccccc2)NC1c1ccccc1 (stereo not given)	·	·	·	·	4.8	·	·	·
CC(C)=CCC/C(C)=C/CNC(=O)C[C@H]1C[C@H](C(=O)N2CCOCC2)[C@@]2(C)c3[nH]c4ccc(Cl)cc4c3CCN2C1=O	-1.0	-4.4	69.8*	·	1.6	2.6	11.1	·
